# Inconclusive results are not listed. Entries that show only a call come without a potency. Some compounds were tested as several samples or in several runs, with calls that do not always agree. Activity calls are given as the source filed them. The call rests on the fitted dose curve; in most records, active means well fitted curve in the direction sought with a large enough effect; inconclusive means small, poorly fitted or top-dose-only effect, or another doubt; inactive means no such curve, though single readings can be large; an effect the other way counts as inactive or inconclusive.
# Assays:
# NIH3T3 = assay: Cytotoxic Profiling of Annotated Libraries Using Quantitative High-Throughput Screening (AID 1296008); conditions: Five cell lines viability, CellTiter-Glo ATP luminescence, 48-72 h; max response: stronger effect = lower value; further: nearly all actives have a fitted effect of over 60% in size
# How it was run: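 Cytotoxicity was measured as CellTiter-Glo ATP luminescence, read after 10 min at room temperature. Compound treatment of the cells lasted 48 or 72 hr at 37 degrees Celsius in a qHTS format.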
# MCC-13 = assay: qHTS assay to identify novel small-molecules to repurpose for Merkel cell carcinoma treatment (AID 1296009); conditions: MCC and control cell lines, CellTiter-Glo viability, 72 h; series mostly up to 46 µM; further: nearly all actives have a fitted effect of over 60% in size
# How it was run: (§1)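 Cell viability measured by CellTiter-Glo following 72 hr compound treatment at 37 degree celsius, with NPC and MIPE libraries tested in 8- and 11-point concentration series.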
# MCC-26 = assay: as above; conditions: MCC and control cell lines, CellTiter-Glo viability, 72 h; series mostly up to 46 µM
# How it was run: as §1
# MKL-1 = assay: as above; conditions: MCC and control cell lines, CellTiter-Glo viability, 72 h; series mostly up to 46 µM
# How it was run: as §1
# MKL-2 = assay: as above; conditions: MCC and control cell lines, CellTiter-Glo viability, 72 h; series mostly up to 46 µM
# How it was run: as §1
# UISO = assay: as above; conditions: MCC and control cell lines, CellTiter-Glo viability, 72 h; series mostly up to 46 µM
# How it was run: as §1
# WaGa = assay: as above; conditions: MCC and control cell lines, CellTiter-Glo viability, 72 h; series mostly up to 46 µM
# How it was run: as §1
# C33A = assay: Primary qHTS to identify gynecologic anti-cancer compounds using libraries of approved drugs and bioactive compounds (AID 1345084); conditions: Gynecologic cancer cell panel viability, ATPlite luminescence, 48 h; series mostly up to 57.5 µM; further: nearly all actives have a fitted effect of over 55% in size
# How it was run: (§2)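 ATP-based viability (ATPlite), 1,000 cells/well, 16 h pre-incubation, 48 h compound at 37 C, 5% CO2, 15 min RT before read.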
# CASKI = assay: as above; conditions: Gynecologic cancer cell panel viability, ATPlite luminescence, 48 h; series mostly up to 57.5 µM
# How it was run: as §2
# Es-2 = assay: as above; conditions: Gynecologic cancer cell panel viability, ATPlite luminescence, 48 h; series mostly up to 57.5 µM
# How it was run: as §2
# HeLa = assay: as above; conditions: Gynecologic cancer cell panel viability, ATPlite luminescence, 48 h; series mostly up to 57.5 µM
# How it was run: as §2
# Hek293T = assay: as above; conditions: Gynecologic cancer cell panel viability, ATPlite luminescence, 48 h, control line for the selectivity index; series mostly up to 57.5 µM
# How it was run: as §2
# JEG-3 = assay: as above; conditions: Gynecologic cancer cell panel viability, ATPlite luminescence, 48 h; series mostly up to 57.5 µM
# How it was run: as §2
# OV90 = assay: as above; conditions: Gynecologic cancer cell panel viability, ATPlite luminescence, 48 h; series mostly up to 57.5 µM
# How it was run: as §2
# PA-1 = assay: as above; conditions: Gynecologic cancer cell panel viability, ATPlite luminescence, 48 h; series mostly up to 57.5 µM
# How it was run: as §2
# SKOV3 = assay: as above; conditions: Gynecologic cancer cell panel viability, ATPlite luminescence, 48 h; series mostly up to 57.5 µM
# How it was run: as §2
# CAOV3 = assay: as above; conditions: Gynecologic cancer cell panel viability, ATPlite luminescence, 48 h; series mostly up to 57.5 µM
# How it was run: as §2
# Potency means the concentration at half of the fitted maximal effect.
SMILES,max response (NIH3T3),Potency (MCC-13),Potency (MCC-26),Potency (MKL-1),Potency (MKL-2),Potency (UISO),Potency (WaGa),Potency (C33A),Potency (CASKI),Potency (Es-2),Potency (HeLa),Potency (Hek293T),Potency (JEG-3),Potency (OV90),Potency (PA-1),Potency (SKOV3),Potency (CAOV3),Potency (NIH3T3)
C[C@@H]1C[C@H]2[C@@H]3C[C@H](F)C4=CC(=O)C(Cl)=C[C@]4(C)[C@@]3(F)[C@@H](O)C[C@]2(C)[C@@]1(O)C(=O)CO,-7.22% (inactive),inactive,inactive,inactive,inactive,inactive,inactive,inactive,inactive,inactive,inactive,inactive,inactive,inactive,inactive,inactive,–,–
CC/C(=C(/CC)c1ccc(O)cc1)c1ccc(O)cc1,-25.4% (inactive),inactive,–,inactive,–,–,–,inactive,inactive,inactive,inactive,inactive,inactive,inactive,inactive,inactive,inactive,–
CC(=O)Oc1ccc(C(c2ccc(OC(C)=O)cc2)c2ccccn2)cc1,-2.66% (inactive),inactive,–,inactive,inactive,–,inactive,inactive,–,inactive,–,inactive,inactive,–,inactive,inactive,inactive,–
CCCCCCc1ccc(O)cc1O,4.72% (inactive),inactive,inactive,inactive,inactive,inactive,inactive,inactive,inactive,inactive,inactive,inactive,inactive,inactive,inactive,inactive,inactive,–
CC1(C)O[C@@H]2C[C@H]3[C@@H]4C[C@H](F)C5=CC(=O)C=C[C@]5(C)[C@H]4[C@@H](O)C[C@]3(C)[C@]2(C(=O)CO)O1,-4.68% (inactive),inactive,inactive,inactive,inactive,inactive,inactive,inactive,inactive,inactive,inactive,inactive,inactive,inactive,inactive,inactive,inactive,–
COc1cc(C=C2CCC/C(=C\c3ccc(O)c(OC)c3)C2=O)ccc1O,–,26.6 µM (active),–,4.22 µM (active),2.99 µM (active),21.1 µM (active),5.31 µM (active),–,–,inactive,–,inactive,–,inactive,–,–,–,16.8 µM (active)
C[C@]12CCC(=O)C=C1[C@@H]1C[C@@H]1[C@H]1[C@@H]3[C@@H]4C[C@@H]4[C@@]4(CCC(=O)O4)[C@@]3(C)CC[C@@H]12,-5.26% (inactive),inactive,inactive,inactive,inactive,–,–,–,inactive,inactive,3.55 µM (active),inactive,inactive,–,–,inactive,inactive,–
COCc1c(C(C)C)nc(C(C)C)c(/C=C/[C@@H](O)C[C@@H](O)CC(=O)O)c1-c1ccc(F)cc1,–,1.19 µM (active),–,0.75 µM (active),–,0.473 µM (active),1.06 µM (active),–,inactive,–,1.78 µM (active),–,–,1.78 µM (active),2.82 µM (active),–,7.08 µM (active),2.37 µM (active)
COc1cccc2c1C(=O)c1c(O)c3c(c(O)c1C2=O)C[C@@](O)(C(C)=O)C[C@@H]3O[C@H]1C[C@H](N)[C@H](O)[C@H](C)O1,–,1.06 µM (active),0.944 µM (active),0.0237 µM (active),0.0106 µM (active),0.211 µM (active),0.0237 µM (active),0.631 µM (active),0.708 µM (active),0.708 µM (active),4.47 µM (active),–,–,1.26 µM (active),–,–,–,0.133 µM (active)
Cc1ccccc1C(=O)Nc1ccc(C(=O)N2CCCC(N(C)C)c3ccccc32)cc1 (stereo not given),–,inactive,inactive,inactive,inactive,inactive,inactive,inactive,–,–,–,–,inactive,inactive,–,–,–,9.44 µM (active)
COc1cc2c(cc1OC)C(=O)C(CC1CCN(Cc3ccccc3)CC1)C2 (stereo not given),-17.7% (inactive),inactive,inactive,inactive,–,inactive,–,inactive,inactive,inactive,inactive,inactive,inactive,–,–,–,–,–
Cc1cc(N)c2cc(NC(=O)Nc3ccc4nc(C)cc(N)c4c3)ccc2n1,-1.27% (inactive),inactive,inactive,–,inactive,inactive,–,inactive,inactive,inactive,inactive,inactive,inactive,–,inactive,inactive,inactive,–
CC(C)(C)CC(C)(C)c1ccc(OCCOCC[N+](C)(C)Cc2ccccc2)cc1,-27.5% (inactive),inactive,–,1.06 µM (active),0.944 µM (active),8.41 µM (active),1.5 µM (active),–,10 µM (active),inactive,inactive,inactive,inactive,–,14.1 µM (active),12.6 µM (active),25.1 µM (active) and inactive,–
O=S1(=O)c2cccc3cccc(c23)N1CCCN1CCN(c2ccc(F)cc2)CC1,-13.9% (inactive),inactive,–,inactive,–,inactive,–,inactive,inactive,inactive,inactive,inactive,inactive,inactive,inactive,inactive,inactive,–
CCCCN1CCCC1C(=O)Nc1c(C)cc(C)cc1C (stereo not given),-4.8% (inactive),inactive,inactive,inactive,inactive,inactive,inactive,inactive,inactive,inactive,inactive,inactive,inactive,–,inactive,inactive,inactive,–
CCCOC(C(=O)OC1CCN(C)CC1)(c1ccccc1)c1ccccc1,4.34% (inactive),inactive,–,inactive,–,inactive,–,inactive,inactive,inactive,inactive,inactive,inactive,–,inactive,inactive,inactive,–

# Reference: PubChem BioAssay (NCATS)
